Records with an inconclusive call do not appear. The source made the active and inactive calls. The calls were made as follows: active = hit-call score of the fitted dose curve at least 0.9, where 1 is the maximum; inconclusive = response in the unintended direction; inactive = score below 0.9.
Experiments:
[1] = biological target: Type-1 angiotensin II receptor (Homo sapiens) (UniProt P30556); test: NVS_GPCR_hAT1: NovaScreen (NVS) G Protein-Coupled Receptor Assay for human Angiotensin II receptor type 1 (AT1) (AID 2283263)
Type-1 angiotensin II receptor (Homo sapiens), sequence (P30556 whole entry, looked up): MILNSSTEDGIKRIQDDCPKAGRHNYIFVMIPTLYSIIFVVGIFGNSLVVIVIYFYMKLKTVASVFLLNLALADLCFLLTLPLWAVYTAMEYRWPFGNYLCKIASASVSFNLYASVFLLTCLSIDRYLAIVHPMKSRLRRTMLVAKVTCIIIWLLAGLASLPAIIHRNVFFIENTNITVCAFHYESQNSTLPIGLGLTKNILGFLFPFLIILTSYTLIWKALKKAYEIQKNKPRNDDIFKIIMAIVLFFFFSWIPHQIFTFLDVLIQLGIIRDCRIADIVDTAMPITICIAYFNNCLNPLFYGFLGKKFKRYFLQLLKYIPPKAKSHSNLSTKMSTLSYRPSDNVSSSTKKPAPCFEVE
Summary of the method: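 Membranes from KAN-TS cells; radioligand competitive displacement, 3 h, filtration and scintillation counting. Single-point duplicate screen at 25 uM, then concentration-response up to 50 uM for hits; loss of signal fitted versus DMSO.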

[2] = biological target: human Endothelin Receptor Type A (ETA), EDNRA (gene 1909) (UniProt P25101); test: NVS_GPCR_hETA: NovaScreen (NVS) G Protein-Coupled Receptor Assay for human Endothelin Receptor Type A (ETA) (AID 2283265)
human Endothelin Receptor Type A (ETA), EDNRA (gene 1909), sequence (P25101 whole entry, looked up): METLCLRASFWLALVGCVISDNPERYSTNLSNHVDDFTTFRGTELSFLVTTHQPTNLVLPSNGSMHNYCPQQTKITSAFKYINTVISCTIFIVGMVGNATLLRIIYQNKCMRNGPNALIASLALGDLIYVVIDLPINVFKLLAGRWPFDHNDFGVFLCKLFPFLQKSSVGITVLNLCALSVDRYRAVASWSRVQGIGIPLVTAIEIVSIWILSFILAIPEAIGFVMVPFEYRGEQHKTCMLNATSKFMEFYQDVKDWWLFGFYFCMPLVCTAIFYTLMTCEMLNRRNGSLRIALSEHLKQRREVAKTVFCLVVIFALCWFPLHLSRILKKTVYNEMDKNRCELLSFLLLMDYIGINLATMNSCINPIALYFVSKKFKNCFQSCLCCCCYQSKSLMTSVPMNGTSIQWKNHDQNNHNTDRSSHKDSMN
Summary of the method: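 Cell-free radioligand displacement using SH-SY5Y-derived protein, 3 h incubation, filter-based scintillation counting. Primary screen in duplicate at 25 uM; actives then run in concentration-response up to 50 uM; loss of binding fitted versus DMSO.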

[3] = biological target: human Endothelin Receptor Type B (ETB), EDNRB (gene 1910) (UniProt P24530); test: NVS_GPCR_hETB: NovaScreen (NVS) G Protein-Coupled Receptor Assay for human Endothelin Receptor Type B (ETB) (AID 2283267)
human Endothelin Receptor Type B (ETB), EDNRB (gene 1910), sequence (P24530 whole entry, looked up): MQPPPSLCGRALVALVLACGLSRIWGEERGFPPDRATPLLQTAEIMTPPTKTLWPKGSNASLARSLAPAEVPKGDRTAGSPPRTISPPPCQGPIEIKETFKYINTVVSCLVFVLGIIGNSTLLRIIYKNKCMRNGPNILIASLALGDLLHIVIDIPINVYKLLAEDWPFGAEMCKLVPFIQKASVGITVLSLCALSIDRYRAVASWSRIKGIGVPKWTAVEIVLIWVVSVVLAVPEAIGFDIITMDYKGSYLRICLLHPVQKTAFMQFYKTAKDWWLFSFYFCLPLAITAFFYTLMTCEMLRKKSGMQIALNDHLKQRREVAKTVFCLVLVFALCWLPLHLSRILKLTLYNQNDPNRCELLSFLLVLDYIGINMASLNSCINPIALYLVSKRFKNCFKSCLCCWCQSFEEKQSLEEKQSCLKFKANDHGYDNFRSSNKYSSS
Summary of the method: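 Human astrocytoma cell membranes; radioligand competitive binding read by filter scintillation counting 4 hours after dosing. Single-concentration duplicate screen at 25 uM, then singleton concentration-response up to 50 uM; loss of signal versus DMSO.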

O=C(O)Cc1cc(I)c(Oc2cc(I)c(O)c(I)c2)c(I)c1
outcome [1]: inactive

CCCCCCCCCCCCc1ccccc1S(=O)(=O)O
AC50 [1]: 8.83 µM (active)

N#C[C@@H]1CC(F)(F)CN1C(=O)CNC1CC2CCC(C1)N2c1ncccn1 (stereo partly specified)
AC50 [2]: 9.53 µM (active)

CC(C)(C)c1ccc(O)c(C(C)(C)C)c1
outcome [2]: inactive

CC(=O)CC(C)(C)O
outcome [3]: inactive

C#C[C@]1(O)CC[C@H]2[C@@H]3CCC4=CC(=O)CC[C@@H]4[C@H]3CC[C@@]21C
outcome [3]: inactive
